Screening data from PubChem.
Compounds with a hit are over-represented: about 3.7% of the library has one in this group of screens.
TIM10 inh = TIM10 yeast growth inhibition | S. cerevisiae TIM10 strain growth, BacTiter-Glo luminescence, 24 h | inhibition, % at 10 µM | 1.4% of 330,000 active | AID 463195;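 active means inhibition of 40% or more at the single tested concentration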;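 further: wild-type TIM10 isogenic control strain grown at permissive 25 °C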
tim10-1 inh = growth inhibitors of tim10-1 mutant yeast | AID 463190 | inhibition, % at 20 µM | 2.2% of 330,000 active | S. cerevisiae tim10-1 ts strain growth, BacTiter-Glo, 24 h;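 active means inhibition of at least 40%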;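 further: mutant grown at 25 °C; 0% = DMSO wells with yeast and 100% = wells holding no yeast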
tim23-1 inh = inhibits growth of tim23-1 mutant yeast; S. cerevisiae tim23-1 growth, BacTiter-Glo luminescence, 24 h; inhibition, % at 20 µM; 1.3% of 330,000 active; AID 463212;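 active means growth inhibition of the mutant yeast at or above 50%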;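 further: temperature-sensitive mutant grown at 25 °C; plate controls were DMSO-treated mutant yeast for no effect and medium wells lacking yeast for full effect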
NLRP3 yeast inh = blocks the NALP3 inflammasome reconstituted in yeast. Yeast reconstituted NLRP3/ASC/caspase-1, beta-gal luminescence, 24 h. inhibition, % at 10 µM. 0.39% of 330,000 active;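 active means inhibition of 50% or more; inactive means inhibition below 50%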;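 further: plate controls were induced DMSO wells for no effect and uninduced yeast grown without galactose for full effect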
PfHsp90 set2 = inhibits growth of yeast expressing Plasmodium falciparum Hsp90 | inhibition, % at 9.4 µM | AID 504621 | S. cerevisiae expressing PfHsp90, BacTiter-Glo ATP, 48 h; yeast lacking PDR1 and PDR3 efflux regulators | 0.32% of 310,000 active;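 active means every replicate shows inhibition above about 80%, whatever the replicate mean, limit read from the data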;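 further: 0% = DMSO neutral controls and 100% = 20 µM radicicol positive controls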
tim10-1 conf = confirmation of tim10-1 mutant yeast growth inhibitors. 56% of 7,400 active. inhibition, % at 20 µM. shares compounds with tim10-1 inh. S. cerevisiae tim10-1 ts strain growth, BacTiter-Glo, 24 h. AID 463213;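 active means inhibition of yeast growth at or above a set limit in either of two repeat tests at 20 µM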;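 further: tim10-1 mutant grown at permissive 25 °C to find synthetic lethal compounds; 0% = DMSO yeast wells and 100% = medium wells without yeast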
* marks the source's active call; other numbers are inactive results; ! = a repeat was not active.

What do the screens show for `CC(C)(C)c1ccc(C(=O)N/C(=C\c2cccs2)C(=O)N2CCOCC2)cc1`?
TIM10 inh: -6; tim10-1 inh: 20; tim23-1 inh: 22; NLRP3 yeast inh: 2; PfHsp90 set2: 8

What do the screens show for `COc1ccc(S(=O)(=O)N2CCC(Nc3ccccc3Cl)CC2)cc1`?
TIM10 inh: 1; tim10-1 inh: 38; tim23-1 inh: 41; NLRP3 yeast inh: 12; PfHsp90 set2: 15

Results for N/C(=N\OC(=O)CCCOc1ccccc1)c1cccc([N+](=O)[O-])c1 ?
TIM10 inh: 26; tim10-1 inh: 55*; tim23-1 inh: 32; NLRP3 yeast inh: 21; PfHsp90 set2: 32; tim10-1 conf: 46*

How did CCC1(CC)Cc2ccccc2-c2nc(NCCO)[nH]c(=O)c21 do in these assays?
TIM10 inh: 11; tim10-1 inh: 23; tim23-1 inh: 15; NLRP3 yeast inh: 12; PfHsp90 set2: 3

How did Cc1ccc(S(=O)(=O)N2CCN(C(=O)COC(=O)CCOc3ccc(C(C)(C)C)cc3)CC2)cc1 do in these assays?
TIM10 inh: 28; tim10-1 inh: 49*; tim23-1 inh: 33; NLRP3 yeast inh: 12; PfHsp90 set2: -1; tim10-1 conf: 26

Results for Cc1ccc(NC(=S)NCCc2c[nH]c3ccccc23)cc1 ?
TIM10 inh: -17; tim10-1 inh: 6; tim23-1 inh: -54; NLRP3 yeast inh: 6; PfHsp90 set2: -11

Results for Cc1nn(-c2cccc(Cl)c2)c2c1C(c1cccnc1)C(C#N)=C(N)O2 (stereo not given) ?
TIM10 inh: 21; tim10-1 inh: 41*; tim23-1 inh: 15; NLRP3 yeast inh: 5; PfHsp90 set2: -14; tim10-1 conf: 31*

Results for N=C(N)N=Nc1c(O)[nH]c2ccc(Br)cc12 ?
TIM10 inh: 7; tim10-1 inh: 3; tim23-1 inh: 1; NLRP3 yeast inh: 8; PfHsp90 set2: 5

What do the screens show for `O=C(NCC1CCCO1)c1ccc(COc2ccccc2)o1` (stereo not given)?
TIM10 inh: 6; tim10-1 inh: -2; tim23-1 inh: -9; NLRP3 yeast inh: 16; PfHsp90 set2: 8

How did CCN1/C(=C/c2ccc3ccccc3[n+]2CCCS(=O)(=O)[O-])C=Cc2cc(C)ccc21 do in these assays?
PfHsp90 set2: 16

What do the screens show for `COC(=O)c1sc2nc(C)c([N+](=O)[O-])c(C)c2c1N`?
TIM10 inh: 20; tim10-1 inh: 50*; tim23-1 inh: 35; NLRP3 yeast inh: 36; PfHsp90 set2: 9; tim10-1 conf: 25

How did CCSc1nnc(NC(=O)CN2C(=O)N(C)C3(CCCCC3)C2=O)s1 do in these assays?
TIM10 inh: 10; tim10-1 inh: 97*; tim23-1 inh: 9; NLRP3 yeast inh: 25; PfHsp90 set2: 15; tim10-1 conf: 13

How did COc1ccc(C)cc1NC(=S)NNC(=O)c1ccccc1Cl do in these assays?
TIM10 inh: 29; tim10-1 inh: 44*; tim23-1 inh: 23; NLRP3 yeast inh: 6; PfHsp90 set2: 12; tim10-1 conf: 48*

How did CCOC(=O)c1cc2c(=O)n3ccccc3nc2n(Cc2ccco2)c1=NC(=O)c1ccc(OC)cc1OC do in these assays?
TIM10 inh: 9; tim10-1 inh: 13; tim23-1 inh: -2; NLRP3 yeast inh: 8; PfHsp90 set2: 14

Results for CC(C)c1ccc(S(=O)(=O)Nc2ccc(-n3cnnn3)cc2)cc1 ?
TIM10 inh: 21; tim10-1 inh: 23; tim23-1 inh: 13; NLRP3 yeast inh: 16; PfHsp90 set2: 15

What do the screens show for `CCOc1ccc(/C=N/n2cc(-c3ccccc3)[nH]c2=S)cc1`?
TIM10 inh: 21; tim10-1 inh: 42*; tim23-1 inh: -3; NLRP3 yeast inh: 14; PfHsp90 set2: -12; tim10-1 conf: 15

How did Cc1ccc(S(=O)(=O)Nc2ccccc2/C=N/c2nc3ccccc3n2C)cc1 do in these assays?
PfHsp90 set2: -9

What do the screens show for `Cc1nc(-c2ccc(S(=O)(=O)Nc3ccc(S(N)(=O)=O)cc3)cc2)co1`?
TIM10 inh: -1; tim10-1 inh: -3; tim23-1 inh: -22; NLRP3 yeast inh: 12; PfHsp90 set2: 6

How did CCNC1=C(Cl)C(=O)c2ccccc2C1=O do in these assays?
TIM10 inh: 19; tim10-1 inh: 2; tim23-1 inh: 45; NLRP3 yeast inh: 1; PfHsp90 set2: -4

Results for COc1ccc(N2CCN(S(=O)(=O)c3cn(C)cn3)CC2)cc1 ?
TIM10 inh: -7; tim10-1 inh: 12; tim23-1 inh: 3; NLRP3 yeast inh: 11; PfHsp90 set2: 8

Results for COc1cc(N=c2ssnc2Cl)c(OC)cc1Cl ?
TIM10 inh: 13; tim10-1 inh: 42*!; tim23-1 inh: 45; NLRP3 yeast inh: 9; PfHsp90 set2: 91*!; tim10-1 conf: 51*

What do the screens show for `CN(C)c1ccc(/C=C/C=C2/SC(=S)N(c3ccccc3)C2=O)cc1`?
TIM10 inh: 36; tim10-1 inh: 44*; tim23-1 inh: 46; NLRP3 yeast inh: 15; PfHsp90 set2: 45; tim10-1 conf: 29*

How did O=C(CSc1nnc(CNC(=O)c2c(F)cccc2F)o1)c1ccccc1 do in these assays?
TIM10 inh: -2; tim10-1 inh: 4; tim23-1 inh: -7; NLRP3 yeast inh: 3; PfHsp90 set2: -4

Results for NC(=O)C1CCN(C2CC(=O)N(c3ccc(F)c(Cl)c3)C2=O)CC1 (stereo not given) ?
TIM10 inh: 35; tim10-1 inh: 53*; tim23-1 inh: 45; NLRP3 yeast inh: 17; PfHsp90 set2: 104*; tim10-1 conf: 50*

How did COc1ccc(N(CCCN2C(=O)c3cccc4cccc(c34)C2=O)C(=O)c2cccc(OC)c2)cc1 do in these assays?
TIM10 inh: 9; tim10-1 inh: 24; tim23-1 inh: 10; NLRP3 yeast inh: 20; PfHsp90 set2: -1

What do the screens show for `CCOC(=O)c1cc(-c2cccs2)nc2c1c(C)nn2-c1ccccn1`?
TIM10 inh: 32; tim10-1 inh: 52*; tim23-1 inh: 41; NLRP3 yeast inh: 20; PfHsp90 set2: -8; tim10-1 conf: 40*

What do the screens show for `COC(=O)c1ccc(N2C(=O)CC(SCC(=O)Nc3ccc(OC)cc3)C2=O)cc1` (stereo not given)?
TIM10 inh: 13; tim10-1 inh: 21; tim23-1 inh: 28; NLRP3 yeast inh: 18; PfHsp90 set2: 2

How did N#Cc1ccsc1NC(=O)c1cccc([N+](=O)[O-])c1 do in these assays?
TIM10 inh: -8; tim10-1 inh: 1; tim23-1 inh: -18; NLRP3 yeast inh: 17; PfHsp90 set2: 7

Results for COc1ncccc1C(=O)NC1CCCc2c1cnn2-c1ccc(C)c(C)c1 (stereo not given) ?
TIM10 inh: 28; tim10-1 inh: 52*; tim23-1 inh: 34; NLRP3 yeast inh: -53; PfHsp90 set2: -9; tim10-1 conf: 15
